Measured values published in PubChem BioAssay AID652251 (National Center for Advancing Translational Sciences (NCATS), 2013).
Active and inactive are the calls of the source.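 Rule for the calls: active = lowers cyclin D1 in cells by half at 5 µM or less; inconclusive = half-effect dose above 5 µM but under 10 µM; inactive = half-effect dose of 10 µM or more.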

Assay: qHTS for Inhibitors of Ubiquitin-specific Protease USP2a Using CHOP2 as the Reporter: Cyclin D1 Western Blot
Details: HCT116 cyclin D1 western blot
Excerpt: Homeostasis of cellular proteins is maintained through a combination of synthesis and degradation. The pathway that accounts for the majority of protein degradation is the ubiquitin-proteasomal pathway. Ubiquitin (Ub) is highly conserved in all cells and the generation of a multi-Ub chain typically targets proteins for degradation by the proteasome. However, ubiquitination is highly reversible and dynamic. Deubiquitination, the reverse process, is catalyzed through the action of enzymes referred to as isopeptidases or deubiquitinating enzymes (DUBs). This group of enzymes is collectively responsible for maintaining adequate pools of free ubiquitin and regulating the ubiquitination status of cellular proteins. The class of DUBs referred to as the ubiquitin-specific proteases (USP) family functions endoproteolytically to cleave Ub chains from a wide range of protein substrates. USP2a deubiquitinates fatty acid synthase (FASN) which has recently been identified as an emerging oncology target. […] To further visualize and quantitate the effect of compounds on cell proliferation, a colony forming or clonogenic assay was performed in 6-well plates using HCT116 cells. […] The colonies were visualized on the Typhoon imager (GE) using Cy5 detection, and quantitated with the associated software. […]
. […] Protein levels were quantified using ImageJ.
With `Cc1ccc(S(=O)(=O)Nc2cc(C(F)(F)F)ccc2C(=O)Nc2nc(-c3ccccc3)cs2)cc1` the Potency was 0.97 µM (active).
